This passage reports growth results from PubChem BioAssay (NCI).

The structures appear in SMILES notation. Compounds without any hit were thinned out: in the full panel of roughly 83,000, 20% have a hit.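 Single-dose data. Exposure time 48 hours. Values below 10 considered active.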 A number with no mark means an inactive call. Activity calls are given as the source filed them.

Test systems include HCT-15 colon; HT29 colon; SNB-75 CNS; SNB-19 CNS; U251 CNS; PC-3 prostate; SK-MEL-5 melanoma; UACC-62 melanoma; LOX IMVI melanoma; SK-MEL-2 melanoma; EKVX NSCLC; SN12C renal; UO-31 renal; TK-10 renal; ACHN renal; CAKI-1 renal; A498 renal; CCRF-CEM leukemia; MOLT-4 leukemia; SK-MEL-28 melanoma.
Holding throughout (experiment): NCI-60 one-dose screen, 48 h (100 = growth as untreated, 0 = no growth, -100 = all killed)
Conditions in all cases: 10 µM unless noted

In the case of `COc1cc(C(=O)c2cnc(-c3c[nH]c4cccc(C)c34)[nH]2)cc(OC)c1OC`, the growth with HCT-15 colon was 12%; with HT29 colon, 6.72% (active); in the experiment on SNB-75 CNS it was 20.3%; in the experiment on SNB-19 CNS, 37.9%; in the experiment with U251 CNS it was 17.7%; with PC-3 prostate it was 19.4%. Besides, the growth is -30.7% (active) in the experiment on SK-MEL-5 melanoma; 32.6% in the experiment with UACC-62 melanoma; 24.9% in the experiment on LOX IMVI melanoma; 35% with SK-MEL-2 melanoma; 29.7% in the experiment with EKVX NSCLC; 28.1% in the experiment with SN12C renal. For the same compound, the growth in the experiment with UO-31 renal is 17%; with TK-10 renal it was 43.8%; with ACHN renal it was 26.4%; in the experiment with CAKI-1 renal it was 6.61% (active); in the experiment with A498 renal, -12% (active); in the experiment with CCRF-CEM leukemia, 6.39% (active). The growth with MOLT-4 leukemia is 8.85% (active).

Turning to `Cc1ccc(C(=O)NCCNc2nccc(-c3c(-c4cccc(F)c4)nc4sccn34)n2)cc1`, the growth with HCT-15 colon is 38.9%; with HT29 colon it was 35.9%; with SNB-75 CNS it was -1.5% (active); with SNB-19 CNS, 69.5%; in the experiment with U251 CNS it was 62%; in the experiment on PC-3 prostate, 56.2%. The growth is 37.6% in the experiment with SK-MEL-5 melanoma; 23.7% with UACC-62 melanoma; 65% in the experiment on SK-MEL-28 melanoma; 70.7% in the experiment with SK-MEL-2 melanoma; 38.5% with EKVX NSCLC; 47.3% in the experiment on SN12C renal. Moreover, the growth is 23% with UO-31 renal; 75.6% in the experiment on TK-10 renal; 29.5% with ACHN renal; 40.1% in the experiment on CAKI-1 renal; 32.8% in the experiment with A498 renal; 49.4% in the experiment on CCRF-CEM leukemia. In the experiment on MOLT-4 leukemia, the growth was 56.5%.

In the case of `COc1cc(/C=C/c2c(C(C)=O)c(C)nc3ccccc23)cc(OC)c1OC`, the growth was 25.4% with HCT-15 colon; 17.6% with HT29 colon; -34.5% (active) in the experiment with SNB-75 CNS; 39.4% in the experiment on SNB-19 CNS; 39% in the experiment on U251 CNS; 32.5% in the experiment on PC-3 prostate. The growth in the experiment with SK-MEL-5 melanoma was 31.4%; with UACC-62 melanoma, 39.8%; with LOX IMVI melanoma, 38.9%; in the experiment on SK-MEL-2 melanoma, 47.9%; in the experiment with EKVX NSCLC it was 52.4%; in the experiment with SN12C renal, 35.3%. Moreover, the growth in the experiment on UO-31 renal is 36.7%; in the experiment on TK-10 renal, 78.8%; in the experiment on ACHN renal, 37.6%; in the experiment on CAKI-1 renal it was 24.7%; with A498 renal, -23.8% (active); with CCRF-CEM leukemia, 21.3%. In addition, the growth in the experiment with MOLT-4 leukemia is 33.6%.

For the compound `O=c1n(Cc2ccc3ccccc3c2)ccn1Cc1ccc2ccccc2c1`, the growth was 91.4% with HCT-15 colon; 77.1% with HT29 colon; 53.2% with SNB-75 CNS; 87.2% in the experiment with SNB-19 CNS; 92.5% in the experiment on U251 CNS; 94.4% in the experiment on PC-3 prostate. Further, the growth in the experiment with SK-MEL-5 melanoma is 95.5%; in the experiment with UACC-62 melanoma, 89.8%; with LOX IMVI melanoma, 91.2%; in the experiment with SK-MEL-2 melanoma it was 83%; in the experiment with EKVX NSCLC it was 96.6%; in the experiment on SN12C renal, 91.2%. The growth was 86.5% in the experiment with UO-31 renal; 82.7% in the experiment with TK-10 renal; 74.3% with ACHN renal; 90% in the experiment on CAKI-1 renal; 105% with A498 renal; 91.8% in the experiment on MOLT-4 leukemia.

Consider `Cc1ccc(-c2nc(N3CCN(C(=O)Nc4ccc(Cl)c(C(F)(F)F)c4)CC3)c3ccccc3n2)cc1`, for which the growth in the experiment on HCT-15 colon is 70.3%; in the experiment on HT29 colon, 75.2%; with SNB-75 CNS, 66.2%; in the experiment on SNB-19 CNS, 86%; with U251 CNS, 79.6%; in the experiment on PC-3 prostate, 49.6%. The growth in the experiment on SK-MEL-5 melanoma is 84.3%; in the experiment on UACC-62 melanoma it was 70%; in the experiment with LOX IMVI melanoma, 65.4%; in the experiment with SK-MEL-2 melanoma, 96.5%; with EKVX NSCLC it was 79.4%; with SN12C renal, 74.8%. Also, the growth in the experiment with UO-31 renal was 53.6%; with TK-10 renal, 93.7%; in the experiment with ACHN renal it was 71.5%; in the experiment on CAKI-1 renal, 53.6%; in the experiment on A498 renal, 45.9%; in the experiment with CCRF-CEM leukemia, 65.8%. In addition, in the experiment on MOLT-4 leukemia, the growth was 49.2%.

For the compound `Cc1cccc(OCC(O)CN2CCN(c3ccc(Cl)cc3)CC2)c1` (centres undefined), the growth in the experiment with HCT-15 colon is 117%; in the experiment on HT29 colon it was 104%; with SNB-75 CNS, 95.1%; with SNB-19 CNS, 99.8%; in the experiment on U251 CNS, 104%; in the experiment on PC-3 prostate, 86.5%. For the same compound, the growth with SK-MEL-5 melanoma was 100%; with UACC-62 melanoma, 94.2%; in the experiment with LOX IMVI melanoma it was 96.8%; in the experiment on SK-MEL-2 melanoma, 110%; in the experiment on EKVX NSCLC, 115%; in the experiment with SN12C renal it was 100%. The growth with UO-31 renal was 82.4%; in the experiment on TK-10 renal, 106%; in the experiment with ACHN renal it was 108%; with CAKI-1 renal, 93.1%; in the experiment on A498 renal, 100%; with CCRF-CEM leukemia, 89%. Also, in the experiment with MOLT-4 leukemia, the growth is 97.1%.

Take `COc1cc2cc(Oc3ccc(NC(=O)Nc4ccc(Cl)c(Cl)c4)cc3)c(C)nc2cc1OCCN1CCOCC1`: the growth in the experiment on HCT-15 colon is 88.9%; in the experiment with HT29 colon, 90.1%; with SNB-75 CNS, 92.9%; in the experiment with SNB-19 CNS, 90.5%; with U251 CNS, 96.6%; in the experiment with PC-3 prostate it was 76.7%. Also, the growth was 50.8% in the experiment on SK-MEL-5 melanoma; 77.8% in the experiment on UACC-62 melanoma; 93.5% with LOX IMVI melanoma; 66.4% in the experiment with EKVX NSCLC; 91.5% in the experiment on SN12C renal; 124% in the experiment with TK-10 renal. For the same compound, the growth in the experiment on ACHN renal was 93.4%; with CAKI-1 renal, 87.5%; in the experiment on A498 renal, 72.8%; with CCRF-CEM leukemia it was 65%; with MOLT-4 leukemia it was 62.7%.

With `Cc1nc2ccccc2c(/C=C/c2ccc(Cl)cc2)c1C(=O)/C=C/c1cccs1`, the growth in the experiment with HCT-15 colon is 52.1%; in the experiment on HT29 colon, 52.8%; with SNB-75 CNS, 56.7%; in the experiment with SNB-19 CNS it was 86.7%; in the experiment with U251 CNS, 77.5%; in the experiment with PC-3 prostate it was 54%. Further, the growth was 76.6% in the experiment with SK-MEL-5 melanoma; 68.4% with UACC-62 melanoma; 79.6% in the experiment with LOX IMVI melanoma; 90.9% in the experiment with SK-MEL-2 melanoma; 80.9% in the experiment on EKVX NSCLC; 72% with SN12C renal. For the same compound, the growth with UO-31 renal was 54.3%; in the experiment with TK-10 renal it was 125%; in the experiment with ACHN renal it was 78.3%; in the experiment on CAKI-1 renal, 46.2%; in the experiment with A498 renal, 40.9%; in the experiment on CCRF-CEM leukemia, 59.6%. For the same compound, the growth with MOLT-4 leukemia is 54.7%.
